Assay outcomes as filed in PubChem.
Luciferase inh: Firefly luciferase inhibition profiling of diverse chemical library using quantitative high-throughput screening | 76,000 compounds, 2.5% hits | purified P. pyralis luciferase, luminescence, biochemical | Luciferin 4-monooxygenase (Photinus pyralis), P08659 | Potency, µM (doses to about 115 µM), usual class: inhibitors; further: potency means the concentration at half of the fitted maximal effect; nearly all actives have a fitted effect of over 65% in size
Target sequence (P08659 whole entry, looked up): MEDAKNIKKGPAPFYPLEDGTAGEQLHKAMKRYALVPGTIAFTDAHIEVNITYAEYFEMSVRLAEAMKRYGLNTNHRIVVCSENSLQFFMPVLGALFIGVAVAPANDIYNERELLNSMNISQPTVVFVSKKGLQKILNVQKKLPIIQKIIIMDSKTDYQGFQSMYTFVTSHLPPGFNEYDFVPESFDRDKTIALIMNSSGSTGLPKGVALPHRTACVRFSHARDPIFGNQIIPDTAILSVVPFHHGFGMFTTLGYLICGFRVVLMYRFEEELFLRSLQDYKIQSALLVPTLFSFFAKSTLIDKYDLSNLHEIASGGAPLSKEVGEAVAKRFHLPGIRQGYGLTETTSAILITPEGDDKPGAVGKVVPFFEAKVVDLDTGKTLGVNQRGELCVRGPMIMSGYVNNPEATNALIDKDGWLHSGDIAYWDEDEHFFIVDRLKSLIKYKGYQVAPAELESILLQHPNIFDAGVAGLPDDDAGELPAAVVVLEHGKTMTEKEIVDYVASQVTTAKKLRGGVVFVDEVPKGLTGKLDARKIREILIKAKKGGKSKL
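Purified 10nM P. pyralis luciferase with 10uM D-luciferin and 10uM ATP in 50mM Tris acetate pH 7.5, 10mM Mg acetate, 0.01% Tween-20, 0.05% BSA. qHTS titration; luminescence read by CCD imager.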
HEK cytotox: Cytotoxic Profiling in HEK 293 Cell Line of Diverse Libraries Using Quantitative High-Throughput Screening; HEK 293 viability, ATP luminescence (CellTiter-Glo), 48-72 h; Potency, µM (top dose mostly 115 µM), for the others: top-dose activity change, negative = cytotoxicity, most hits filed as inhibitors; 94,000 compounds, 6.6% hits; AID 1345083, 2018; further: potency means the concentration at half of the fitted maximal effect; nearly all actives have a fitted effect of over 60% in size
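HEK 293 seeded at 250 cells/well receive compound via pintool. After 48 or 72 hr at 37 degree Celsius, 5% CO2 and 95% humidity, CellTiter-Glo is dispensed and luminescence read following 10 min at room temperature.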
NIH3T3 tox: Cytotoxic Profiling in NIH 3T3 Cell Line of Diverse Libraries Using Quantitative High-Throughput Screening; NIH 3T3 viability, CellTiter-Glo ATP luminescence, 48-72 h; Potency, µM (highest dose often 96.7 µM), for the others: at the highest dose activity change, negative = cytotoxicity, actives largely listed as inhibitors; 94,000 compounds, 4.3% hits; AID 1345082, 2018; further: potency means the concentration at half of the fitted maximal effect; nearly all actives have a fitted effect of over 55% in size
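ATP-dependent luminescence (CellTiter-Glo) served as the viability signal for NIH 3T3 cells treated with compound for 48 or 72 hr at 37 °C.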
SNCA expr inh: Primary qHTS assay for inhibitors of alpha-synuclein gene (SNCA) expression; HEK-293 SNCA-luciferase knock-in, luminescence, 24 h; Potency, µM (titrated, usually from 57.2 µM), inactives show top-dose activity change, negative = inhibition, actives largely listed as inhibitors; 140,000 compounds, 0.17% hits;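 further: potency means the concentration at half of the fitted maximal effect; plate controls were DMSO cells for no effect and cell-free wells for full effect; nearly all actives have a fitted effect of over 45% in size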
SNCA viab count: GF-AFC viability counterscreen for inhibitors of alpha-synuclein gene (SNCA) expression | Potency, µM (series often up to 57.1 µM), for the others: at the top dose activity change, negative = cytotoxicity, actives largely listed as cytotoxic | 150,000 compounds, 0.12% hits | HEK-293-SNCA-luc viability, GF-AFC fluorescence, 24 h;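 further: potency means the concentration at half of the fitted maximal effect; 0% = DMSO-treated cells and -100% = medium-only wells without cells; nearly all actives have a fitted effect of over 30% in size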
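Cytotoxicity counterscreen: after 24 h compound treatment of genome-edited SNCA-luciferase HEK-293 cells, live-cell protease substrate GF-AFC read by fluorescence after 30 min; activity scaled between DMSO (0%) and medium-only (-100%), curves Hill-fitted.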
IP6K1 inhibitor: Primary qHTS assay for small molecule inhibitors of Inositol hexaphosphate kinase 1 (IP6K1); Inositol hexakisphosphate kinase 1 (Homo sapiens), Q92551; IP6K1 kinase, ADP-Glo luminescence, 2 h; active compounds read low; activity change, % (series mostly up to about 58 µM); 140,000 compounds, 0.81% hits; in the data active means activity change below about -25%
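ADP-Glo luminescence measures ADP made by human IP6K1 during a 2 h RT reaction with ATP/IP6 (mix at 1.3 mM/130 uM); top library doses 57.5 and 19.1 uM final.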
Active calls of the source: *; [ ] = dose if it differs, or a comment. Only some compounds are listed: those with a hit (about 7.3% of all), similar ones and a draw of the others. Unless noted, the call rests on the fitted dose curve; in most records, active means well fitted curve in the direction sought with a large enough effect; inconclusive means small, poorly fitted or top-dose-only effect, or another doubt; inactive means no such curve, though single readings can be large; an effect the other way counts as inactive or inconclusive. Unless noted, on the % scale 0 is the no-effect control and ±100 the full control effect.

`CN(Cc1cccnc1)Cc1nc(C2(O)CCN(Cc3ccccc3C(F)(F)F)CC2)cs1` gave Luciferase inh inactive, HEK cytotox 45µM*, NIH3T3 tox inconclusive, SNCA expr inh -23%, SNCA viab count 4% and IP6K1 inhibitor 0.
For O=C(NCc1ccccc1C(F)(F)F)C1CCCN(c2cnn(Cc3ccccc3)c(=O)c2)C1 (configuration not stated) the results were Luciferase inh inactive, HEK cytotox 45µM*, NIH3T3 tox inconclusive, SNCA expr inh -19%, SNCA viab count -7% and IP6K1 inhibitor 19.
O=C(COc1ccc(F)cc1)N1CCCC(c2noc(COc3ccccc3)n2)C1 (configuration not stated) was read as Luciferase inh inconclusive, HEK cytotox inconclusive, NIH3T3 tox inconclusive, SNCA expr inh 0%, SNCA viab count 9%[12.5 µM] and IP6K1 inhibitor 44.
For O=C(O)Cn1ccc2cc(OCC3CCN(C(=O)Cc4ccccc4)CC3)cnc21 the results were Luciferase inh inactive, HEK cytotox -13%[172 µM], NIH3T3 tox 100µM*, SNCA expr inh -12%[87.6 µM], SNCA viab count 3%[87.6 µM] and IP6K1 inhibitor -4.
Screening O=C(NCc1ccc(Cl)cc1)C1CCN(c2nccc(Nc3ccccc3F)n2)CC1 returned HEK cytotox 18µM*, NIH3T3 tox 28µM*, SNCA expr inh inconclusive, SNCA viab count 3%[12.5 µM] and IP6K1 inhibitor 11.
Screening Cc1ccc(CNC[C@H]2Cn3cc(-c4ccccc4)nc3CO2)cc1 returned Luciferase inh inactive, HEK cytotox inconclusive, NIH3T3 tox inconclusive, SNCA expr inh 55%[87.6 µM], SNCA viab count -7%[87.6 µM] and IP6K1 inhibitor 18.
`O=C(NCc1cccnc1)c1nc(-c2ccccc2)cc2[nH]ccc12` gave Luciferase inh inactive, HEK cytotox 89µM*, NIH3T3 tox inconclusive, SNCA expr inh -12%[87.6 µM], SNCA viab count -5%[87.6 µM] and IP6K1 inhibitor -8.
Screening COc1ccc(-c2noc(-c3cccn3CC(=O)Nc3ccc(C)cc3)n2)cc1F returned Luciferase inh inactive, HEK cytotox -5%, NIH3T3 tox -10%, SNCA expr inh 50%, SNCA viab count 0% and IP6K1 inhibitor -4.
CCc1cccc(NC(=O)Cn2c(=O)n(Cc3ccccc3)c(=O)c3c(C)c(C(=O)N(C)C)sc32)c1 was read as SNCA expr inh 13µM*, SNCA viab count -13% and IP6K1 inhibitor -13.
Screening CCOC(=O)[C@H]1CN(C(=O)c2cc3ccccc3oc2=O)[C@]2(C)C(=O)N(CC3CC3)c3ccccc3[C@H]12 returned HEK cytotox inconclusive, NIH3T3 tox inconclusive and IP6K1 inhibitor -8.
O=C(O)C[C@@H]1CCN(C(=O)COc2ccccc2)C[C@@H]1CCN1CCN(c2ccccn2)CC1 was read as Luciferase inh inactive, HEK cytotox 2%, NIH3T3 tox -1%, SNCA expr inh 38%, SNCA viab count 1% and IP6K1 inhibitor 20.
For Cc1ccc(NC(=O)c2cc3n(n2)CC(c2ccc4c(c2)OCO4)OC3)cc1F (configuration not stated) the results were Luciferase inh inactive, HEK cytotox 40µM*, NIH3T3 tox -26%, SNCA expr inh -7%, SNCA viab count -8% and IP6K1 inhibitor 0.
For O=C(NCc1cccc(Cl)c1)c1ccc2nnc(C3CCOCC3)n2c1 the results were HEK cytotox 2%, NIH3T3 tox -36% and IP6K1 inhibitor 12.
For O=C(NCCc1ccccc1)C1CCN(c2nc3ccccc3nc2C(F)(F)F)CC1 the results were SNCA expr inh 2%, SNCA viab count 7% and IP6K1 inhibitor -1.
Screening CCOc1cc(C)c(CN2CCCC(O)(CN(C)C)C2)cc1C(C)C (configuration not stated) returned Luciferase inh inactive, HEK cytotox 35µM*, NIH3T3 tox 40µM*, SNCA expr inh -1%, SNCA viab count 0% and IP6K1 inhibitor 11.
COc1cccc(-c2cc(-c3c(C)noc3C)c3cncn3c2)c1OC was read as Luciferase inh inactive, HEK cytotox 79µM*, NIH3T3 tox inconclusive, SNCA expr inh 54%[87.6 µM], SNCA viab count 5%[87.6 µM] and IP6K1 inhibitor 0.
CCOC(=O)[C@@H]1CN(C(=O)OCc2ccccc2)[C@H]2c3ccccc3O[C@@H]12 was read as HEK cytotox inconclusive, NIH3T3 tox inconclusive and IP6K1 inhibitor 16.
Screening CNC(=O)c1cc(C2CC2)nc2onc(C3CCN(C(=O)Cc4cccc(Cl)c4)C3)c12 (configuration not stated) returned HEK cytotox inconclusive, NIH3T3 tox -17% and IP6K1 inhibitor -8.
For CCCCn1c(=O)[nH]c2cccnc21 the results were Luciferase inh inactive, HEK cytotox 1%[230 µM], NIH3T3 tox -12%[174 µM], SNCA expr inh 18%[87.6 µM], SNCA viab count -4%[87.6 µM] and IP6K1 inhibitor 31.
`OCCC1CCN(c2ccc(-c3nc(CCCc4ccccc4)no3)cn2)CC1` gave Luciferase inh inactive, HEK cytotox -19%, NIH3T3 tox 1%, SNCA expr inh 42%, SNCA viab count -4% and IP6K1 inhibitor -1.
Screening CCCN1CCC2(CCN([S+](=O)([O-])c3ccccc3)CC2)Oc2ccccc21 returned Luciferase inh inactive, HEK cytotox inconclusive, NIH3T3 tox inconclusive, SNCA expr inh -17%, SNCA viab count -15% and IP6K1 inhibitor -5.
Screening CC(=O)Nc1ccc(C(=O)NC[C@@H]2C=C(C)[C@H](Cc3nnc(-c4ccccc4F)o3)C[C@H]2C(C)C)cc1 returned Luciferase inh inactive, HEK cytotox 28µM*, NIH3T3 tox inconclusive, SNCA expr inh inconclusive, SNCA viab count inconclusive and IP6K1 inhibitor -11.
`O=C(NCc1ccccc1Cl)C1CCCN1Cc1ccc(-c2cncnc2)cc1` (configuration not stated) gave HEK cytotox inconclusive, NIH3T3 tox inconclusive, SNCA expr inh -4%, SNCA viab count -8% and IP6K1 inhibitor 0.
`O=C(NCc1ccc2c(c1)OCO2)C1CCN(c2nccc(Nc3ccccc3Cl)n2)CC1` gave HEK cytotox 28µM*, NIH3T3 tox 35µM*, SNCA expr inh -6%, SNCA viab count 8%[12.5 µM] and IP6K1 inhibitor 21.
